The record followed here is PubChem BioAssay (NCATS).

Values joined by “and” are separate entries in the source; they are usually repeats but may differ in a detail not shown here. Equal entries are not always repeated. Values without a mark were called inactive. Records with an inconclusive call do not appear. Active and inactive are the calls of the source. Unless noted, calls come from the whole dose curve; as a rule, active = well fitted curve in the direction sought with a large enough effect; inconclusive = small, poorly fitted or top-dose-only effect, or another doubt; inactive = no such curve, though single readings can be large; an effect the other way counts as inactive or inconclusive.

A short description of experiment [1]: qHTS assay to identify inhibitors of the type 1 interferon - major histocompatibility complex class I in skeletal muscle: Counter screen cell viability and HiBit confirmation (AID 1347412). Note: potency is the fitted concentration of half-maximal effect; nearly all actives have a fitted effect of over 60% in size. As to conditions: iHSKM muscle cells + IFN-b, HiBiT or CellTiter-Glo, 24 h. Put shortly: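 Human myoblast knock-in line, 4.0 ng/ml IFN-beta stimulation, 24 h compound treatment. Endpoints: HiBiT lytic luminescence (HLA-B level) and CellTiter Glo (ATP). Dosing 12 concentrations, 3-fold steps, 46 uM highest final.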
Background: qHTS replaces the single test concentration by a dilution series.

Experiment [2] in a line: Drug repurposing screens with cells derived from glioblastoma tumor samples (AID 1345199). For activity, negative = cell killing: % is set by controls: 0 for no effect and ±100 for the full control effect. For all read-outs here: nearly all actives have a fitted effect of over 40% in size. Note: potency is the fitted concentration of half-maximal effect. As to conditions: GBM patient neurospheres viability, ATP luminescence, 48 h; for Potency: tumour line A. Put shortly:
(§1)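 Four patient lines of CD133+ GBM neurospheres were screened at several concentrations; hits were retested in those lines plus three slower-growing GBM lines, using 48-hour treatment and ATP-based viability.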

The next experiment deals with astro. Described as above. As to conditions: viability, ATP luminescence, 48 h; series mostly up to 45.9 µM. Put shortly:
as §1

Experiment [3] has as its target Nuclear receptor subfamily 1 group I member 2 (Rattus norvegicus) (UniProt Q9R1A7). In words: qHTS assay for small molecule activators of the rat pregnane X receptor (rPXR) signaling pathway (AID 651751; call rule not given here; note: 0% is about no effect). As to conditions: rPXR reporter cells, luciferase (One-Glo), 24 h.
Experiment [4] can be described thus: qHTS assay for small molecule activators of the human pregnane X receptor (PXR) signaling pathway (AID 720659; call rule not given here; note: 0% is about no effect). As to conditions: DPX-2 HepG2 CYP3A4-luciferase, 24 h; series mostly up to 92.3 µM.
[5] abbreviates: at 45.9 µM (top of the series), tumour line B.
Setting [6] is: at 45.9 µM (top of the series), tumour line D.
Where [7] appears, read: at 46.1 µM (top of the series), tumour line C.

Chain of Nuclear receptor subfamily 1 group I member 2 (Rattus norvegicus) (Q9R1A7 whole entry, looked up): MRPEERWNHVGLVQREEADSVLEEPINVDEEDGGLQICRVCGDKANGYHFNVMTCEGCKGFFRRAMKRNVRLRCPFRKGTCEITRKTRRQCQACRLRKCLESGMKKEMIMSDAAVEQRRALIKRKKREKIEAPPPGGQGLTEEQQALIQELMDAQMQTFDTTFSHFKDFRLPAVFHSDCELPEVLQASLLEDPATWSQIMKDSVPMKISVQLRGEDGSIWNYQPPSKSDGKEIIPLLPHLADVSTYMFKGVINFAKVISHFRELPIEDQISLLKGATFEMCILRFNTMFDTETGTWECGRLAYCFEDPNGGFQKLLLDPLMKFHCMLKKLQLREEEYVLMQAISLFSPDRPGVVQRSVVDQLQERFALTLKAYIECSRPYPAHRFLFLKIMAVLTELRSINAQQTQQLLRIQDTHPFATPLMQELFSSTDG

`COc1cccc(OCCCN)c1-c1cc(Nc2cnc(C#N)cn2)n[nH]1`: the results for the Potency in experiment [1] (HiBiT) and in experiment [1] (Viability) were 15.7 µM (active) and 17.6 µM (active), respectively.
Regarding `NCCC(=O)[N-][C@@H](Cc1cnc[nH]1)C(=O)O.[Zn]`, the activity, negative = cell killing in experiment [2] (setting [5]) is -11.4%; in experiment [2] (setting [6]) it was -14.7%; in experiment [2] (setting [7]) it was 0.418%. In addition, the Potency entry in the experiment with astro was “inactive”.
As for `COC(=O)C[C@](O)(CCCC(C)(C)O)C(=O)O[C@@H]1C(OC)=CC23CCCN2CCc2cc4c(cc2[C@H]13)OCO4` (some centres not stated), the Potency with astro is 1.12 µM (active).
As for `CCCCCCCC/C=C\CCCCCCCC(=O)OC[C@@H](O)[C@H]1OC[C@H](O)[C@H]1O`, the activity, negative = cell killing in experiment [2] (setting [5]) was -4.65%; in experiment [2] (setting [6]) it was 1.42%. Further, the max response in experiment [3] was 1.88%. For the same compound, in experiment [4], the compound was classed as inactive.
As for `NCCCNCCCCNC(=O)C(O)NC(=O)CCCCCCN=C(N)N` (configuration not stated), the activity, negative = cell killing in experiment [2] (setting [5]) is -10.7%; in experiment [2] (setting [7]) it was -21.3%. Besides, the Potency entry in the experiment with astro was “inactive”.
As for `CCCCCCCCCCCCCCCC(=O)OC[C@H](O)[C@H]1OC(=O)C(O)=C1O`, the activity, negative = cell killing in experiment [2] (setting [5]) was -21.6%; in experiment [2] (setting [6]), -24.1%. In addition, in the experiment with astro, the Potency result is “inactive”.
As to `CN=C(NC)NCc1ccccc1`, the activity, negative = cell killing in experiment [2] (setting [5]) was -3.78%; in experiment [2] (setting [6]), 7.26%; in experiment [2] (setting [7]), -3.39%. Besides, the Potency entry in the experiment on astro is “inactive”.
Consider `Cc1ccc(C(=O)Nc2ccc(CN3CCN(C)CC3)c(C(F)(F)F)c2)cc1C#Cc1cnc2[nH]ncc2c1`, for which, in experiment [1] (HiBiT), the Potency was 0.394 µM (active).
On to `NCCC[C@H](N)C(=O)O`, for which the activity, negative = cell killing in experiment [2] (setting [5]) was -11.7%; in experiment [2] (setting [6]), -10.6%; in experiment [2] (setting [7]) it was -18.4%. The Potency result with astro was “inactive”.
On to `CC(=O)OC[C@H]1O[C@@H](O[C@H]2[C@H](O)[C@@H](OC(=O)c3ccccc3C(=O)O)[C@H](O)O[C@@H]2COC(C)=O)[C@H](O)[C@@H](OC(=O)c2ccccc2C(=O)O)[C@@H]1O`, for which the values for the activity, negative = cell killing in experiment [2] (setting [5]), in experiment [2] (setting [6]) and in experiment [2] (setting [7]) were -10.5%, -4.26% and 6.79%, respectively. Further, in the experiment with astro, the Potency result is “inactive”.
With `NC(=O)c1ccccc1Nc1ccnc(Nc2cccc(O)c2)n1`, the Potency in experiment [1] (HiBiT) is 4.97 µM (active).
As to `CCN(CC)c1ccc(C(=C2C=CC(=[N+](CC)CC)C=C2)c2ccccc2)cc1`, the Potency in the experiment on astro is 2 µM (active).
Consider `C[N+](C)(CCCCCC[N+](C)(C)C1c2ccccc2-c2ccccc21)C1c2ccccc2-c2ccccc21`, for which the Potency result in the experiment on astro is “inactive”.
Consider `CC(=O)O[C@H]1C[C@@H]2CC[C@@H]3[C@H](CC[C@@]4(C)[C@H]3C[C@H](N3CC[N+](C)(C)CC3)[C@@H]4OC(C)=O)[C@@]2(C)C[C@@H]1N1CC[N+](C)(C)CC1`, for which the activity, negative = cell killing in experiment [2] (setting [5]) was -3.42%; in experiment [2] (setting [6]) it was 1.51%; in experiment [2] (setting [7]), 2.56%. In addition, the Potency result in the experiment with astro was “inactive”.
As for `c1ccc2c(CCC3CCNCC3)c[nH]c2c1`, the Potency result in the experiment with astro was “inactive”.
Same read-out and setting: for `COc1cc([C@@H]2c3cc4c(cc3C(O[C@@H]3O[C@@H]5COC(c6cccs6)O[C@H]5[C@H](O)[C@H]3O)C3COC(=O)[C@@H]32)OCO4)cc(OC)c1O` (some centres not stated) the value was 12.6 µM (active).
Turning to `CCC(=O)OCC(=O)[C@@]1(OC(=O)CC)[C@@H](C)C[C@H]2[C@@H]3CCC4=CC(=O)C=C[C@]4(C)[C@@]3(Cl)[C@@H](O)C[C@@]21C`, the values for the activity, negative = cell killing in experiment [2] (setting [5]) and in experiment [2] (setting [7]) were -9.44% and -19%, respectively. For the same compound, the Potency in experiment [2] was 10 µM (active). Further, the Potency result in the experiment with astro was “inactive”.
As for `CON=C1C[C@]2(C[C@@H]3C[C@@H](C/C=C(\C)C[C@@H](C)/C=C/C=C4\CO[C@@H]5[C@H](O)C(C)=C[C@@H](C(=O)O3)[C@]45O)O2)O[C@H](/C(C)=C/C(C)C)[C@H]1C`, in the experiment with astro, the Potency was 17.8 µM (active) and 20 µM (active).
As to `Cc1cccc(C)c1N(CCCc1cccnc1)C(=O)C(C)N` (configuration not stated), the activity, negative = cell killing in experiment [2] (setting [5]) was -3.85%; in experiment [2] (setting [6]), -15.3%. Moreover, the Potency in experiment [2] is 11.2 µM (active). Further, in the experiment on astro, the Potency entry is “inactive”.
As to `CCOC(=O)COc1ccc2c(=O)cc(-c3ccccc3)oc2c1`, the activity, negative = cell killing was -18.4% in experiment [2] (setting [6]); -1.42% and -17.4% in experiment [2] (setting [7]). Besides, in the experiment with astro, the Potency entry was “inactive”.
In the case of `CC(CC(c1ccccc1)c1ccccc1)NC(C)(C)C` (configuration not stated), the Potency entry in the experiment with astro is “inactive”.
`COC(C)=O`: the activity, negative = cell killing in experiment [2] (setting [5]) was -2.89%; in experiment [2] (setting [6]), 6.97%; in experiment [2] (setting [7]), 7.29%. Further, the Potency result in the experiment on astro was “inactive”. For the same compound, the max response in experiment [3] is 5.57%. In experiment [4], the result was inactive.
Take `CCC(C)[C@H]1O[C@]2(C=C[C@@H]1C)C[C@@H]1C[C@@H](C/C=C(\C)[C@@H](O[C@H]3C[C@H](OC)[C@@H](O[C@H]4C[C@H](OC)[C@H](NC(C)=O)[C@H](C)O4)[C@H](C)O3)[C@@H](C)/C=C/C=C3\CO[C@@H]4[C@H](O)C(C)=C[C@@H](C(=O)O1)[C@]34O)O2` (some centres not stated): in the experiment on astro, the Potency is 6.31 µM (active) and 20 µM (active).
On to `CCOC(=O)Cc1cccc(-c2cc(CCCCCCc3ccc(O[C@H]4O[C@H](COC(C)=O)[C@@H](OC(C)=O)[C@H](OC(C)=O)[C@@H]4OC(C)=O)c(-c4cccc(CC(=O)OCC)c4)c3)ccc2O[C@H]2O[C@H](COC(C)=O)[C@@H](OC(C)=O)[C@H](OC(C)=O)[C@@H]2OC(C)=O)c1`, for which the results for the activity, negative = cell killing in experiment [2] (setting [5]), in experiment [2] (setting [6]) and in experiment [2] (setting [7]) were -6.7%, -4.61% and 18%, respectively. Besides, the Potency result in the experiment with astro was “inactive”.
Take `COCCNCc1ccc(-c2cc3nccc(Oc4ccc(NC(=O)C5(C(=O)Nc6ccc(F)cc6)CC5)cc4F)c3s2)nc1`: the Potency in experiment [1] (Viability) is 31.3 µM (active).
Turning to `C=CCNC1=C2C[C@@H](C)C[C@H](OC)[C@H](O)[C@@H](C)/C=C(\C)[C@H](OC(N)=O)[C@@H](OC)/C=C\C=C(/C)C(=O)NC(=CC1=O)C2=O`, in experiment [1] (HiBiT), the Potency is 0.0701 µM (active).
As for `CC1=C(C(=O)OCCN(Cc2ccccc2)c2ccccc2)C(c2cccc([N+](=O)[O-])c2)C(P2(=O)OCC(C)(C)CO2)=C(C)N1` (configuration not stated), the activity, negative = cell killing in experiment [2] (setting [5]) is 19%. Moreover, the Potency result in the experiment with astro was “inactive”.
For the compound `C[C@]12CC[C@@H]3c4ccc(OS(=O)(=O)O)cc4CC[C@H]3[C@@H]1CCC2=O`, the activity, negative = cell killing is -10.8% in experiment [2] (setting [5]), 4.49% in experiment [2] (setting [6]) and -5.66% in experiment [2] (setting [7]). Also, the Potency entry with astro is “inactive”.
Turning to `C/C=C1\NC(=O)[C@H]2CSSCC/C=C/[C@H](CC(=O)N[C@H](C(C)C)C(=O)N2)OC(=O)C(C(C)C)NC1=O` (some centres not stated), the Potency in the experiment on astro was 0.708 µM (active).
